Assay [1] can be described thus: ATG_XTT_Cytotoxicity: Cytotoxicity Assessment in the Attagene TRANS-FACTORIAL HepG2 Assay (AID 2283584). In a few lines:
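Viability endpoint from XTT after 24 h chemical exposure of reporter-transfected human HepG2 liver cells; signal loss fitted relative to DMSO negative control.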

The target of assay [2] is Cellular tumor antigen p53 (Homo sapiens) (UniProt P04637). In words: TOX21_p53_BLA_p2_ratio: Tox21 HCT-116 p53 Agonism Beta-lactamase Assay, Ratio, Phase 2 (AID 2283592). In a few lines: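 Read-out is the blue/green (460/530 nm, 405 nm excitation) ratio after 2 h CCF4-AM loading, fitted as gain versus DMSO. Compounds, pinned at 217-fold dilution from DMSO stocks, stayed 16 h on HCT-116 beta-lactamase reporter cells seeded 5 h earlier.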

For assay [3] the target is unchanged. In words: TOX21_p53_BLA_p3_ratio: Tox21 HCT-116 p53 Agonism Beta-lactamase Assay, Ratio, Phase 3 (AID 2283596). The method in brief:
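Cells were seeded at 4000/well, rested 5 h at 37C, then dosed with DMSO compound solutions (217-fold dilution) for 16 h. CCF4-AM substrate was loaded for 2 h at room temperature, and the 460/530 nm emission ratio was fitted for gain of signal versus DMSO.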

A short description of assay [4]: TOX21_p53_BLA_p4_viability: Viability Assessment in the Tox21 HCT-116 p53 Agonism Beta-lactamase Assay, Phase 4 (AID 2283597).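 Note: hits lower the luminescence signal meaning cytotoxicity.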 The method in brief:
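Cytotoxicity as reduced cellular ATP (CellTiter-Glo luminescence, 30 min room temperature), measured in the same wells following the CCF4 FRET p53 reading. Human HCT-116 cells received compounds in DMSO (217-fold dilution) for 16 h.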

In assay [5] the target is Cellular tumor antigen p53 (Homo sapiens) (UniProt P04637). As to the kind of experiment: TOX21_p53_BLA_p5_ratio: Tox21 HCT-116 p53 Agonism Beta-lactamase Assay, Ratio, Phase 5 (AID 2283599). In a few lines: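 HCT-116 p53-bla cells (4000/well) plated 5 h, dosed with compound (217-fold DMSO dilution) for 16 h at 37 C; CCF4-AM substrate 2 h at room temperature. Activity is the 460/530 nm emission ratio (405 nm excitation), fitted in gain-of-signal direction versus DMSO.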

Assay [6] has the same target. In words: TOX21_p53_BLA_p4_ratio: Tox21 HCT-116 p53 Agonism Beta-lactamase Assay, Ratio, Phase 4 (AID 2283601). The method in brief: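 HCT-116 p53 beta-lactamase reporter cells (4000/well) preincubated 5 h, then compound (217-fold dilution of DMSO stock) for 16 h at 37C. CCF4-AM substrate added 2 h at room temperature; 460/530 nm emission ratio fitted upward versus DMSO.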

Assay [7] is described as follows: TOX21_p53_BLA_p3_viability: Viability Assessment in the Tox21 HCT-116 p53 Agonism Beta-lactamase Assay, Phase 3 (AID 2283593).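 Note: cells exposed to compound for 16 h before reading.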 The method in brief:
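HCT116 cells, 4000/well, dosed 5 h after plating by pin transfer (217-fold dilution from DMSO stock) and incubated 16 h at 37C, 5% CO2. Viability read as ATP luminescence with CellTiter-Glo after 30 min at room temperature.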

A short description of assay [8]: TOX21_p53_BLA_p5_viability: Viability Assessment in the Tox21 HCT-116 p53 Agonism Beta-lactamase Assay, Phase 5 (AID 2283600). In a few lines: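 Viability came from CellTiter-Glo ATP luminescence, read after 30 min at room temperature. Before this, HCT-116 p53-bla cells (4000/well) had 16 hours of compound exposure at 37C, with DMSO stocks diluted 217-fold on transfer.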

Assay [9] in a line: TOX21_p53_BLA_p2_viability: Viability Assessment in the Tox21 HCT-116 p53 Agonism Beta-lactamase Assay, Phase 2 (AID 2283591).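 Note: compound exposure lasted 16 h at 37 °C; actives lower the ATP signal meaning cytotoxicity.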 In a few lines:
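HCT116 p53-bla cells, 4000/well, dosed after 5 h plating (217-fold dilution of DMSO stocks) and incubated 16 h at 37C. Viability taken as cellular ATP by CellTiter-Glo luminescence after 30 min RT; signal loss marks cytotoxicity.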

We go through 33 molecules from PubChem BioAssay (EPA / NIEHS).

“And” between values parts separate entries of the source, which are not always exact repeats. Equal entries are not always repeated. Results filed as inconclusive are left out. More than one record can exist for a structure, and the calls need not agree. The source made the active and inactive calls. Rule for the calls: active = hit-call score of the fitted dose curve at least 0.9, where 1 is the maximum; inconclusive = response in the unintended direction; inactive = score below 0.9.

Chain of Cellular tumor antigen p53 (Homo sapiens) (P04637 whole entry, looked up): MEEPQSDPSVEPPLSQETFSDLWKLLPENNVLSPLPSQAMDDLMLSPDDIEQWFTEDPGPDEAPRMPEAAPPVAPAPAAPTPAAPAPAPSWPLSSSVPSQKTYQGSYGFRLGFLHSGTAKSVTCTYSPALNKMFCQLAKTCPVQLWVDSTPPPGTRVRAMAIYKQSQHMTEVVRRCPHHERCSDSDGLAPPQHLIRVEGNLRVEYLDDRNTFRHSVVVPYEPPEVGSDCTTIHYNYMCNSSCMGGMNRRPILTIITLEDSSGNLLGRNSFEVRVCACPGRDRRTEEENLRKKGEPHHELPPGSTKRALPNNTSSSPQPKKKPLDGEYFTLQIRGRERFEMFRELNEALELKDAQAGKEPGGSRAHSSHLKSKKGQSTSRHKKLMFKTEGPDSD

On to `CCCCCC(CO)CCC` (stereo not drawn), for which the call in [1], in assay [2], in assay [3], in [4], in assay [5] and in [6] was inactive.

For the molecule `C=CC(=O)NCOCC(C)C`, the result in assay [1], in assay [7], in assay [4], in assay [8] and in [6] was inactive.

As for `Cc1ccc(C=O)s1`, the molecule was called inactive in [1], in assay [2], in assay [7], in assay [4], in assay [5] and in assay [6].

As to `CC1(C)C(=O)N(Br)C(=O)N1Cl`, the call in assay [1], in assay [2], in assay [7], in [4] and in [5] was inactive.

On to `COc1ccc(Cl)cc1C`, for which the molecule was called inactive in assay [1], in [2], in assay [3] and in [5].

Regarding `C=C(C)[C@@H]1CCC2=CC(=O)C[C@@H](C)[C@]2(C)C1`, the molecule was called inactive in assay [1], in assay [2], in [3], in assay [5], in [8] and in [6].

Turning to `CC(=O)OCCC(C)CC(C)(C)C` (stereo not drawn), the molecule was classed as inactive in [1], in assay [2], in [7], in [3], in [4] and in assay [5]. Besides, the molecule was called inactive in assay [8] and in assay [6].

For `CCCCCCCCCCCCN`, the AC50 (as a rule, the concentration giving half of the maximal activity seen) was 51.6 µM (active) in assay [9]; 85 µM (active) in [2]; 80.4 µM (active) and 66.7 µM (active) in [7]; 62.2 µM (active) in [4]; 83.1 µM (active) in assay [5]; 84.5 µM (active) in assay [8]. The molecule was classed as inactive in assay [9], in assay [2], in [3], in assay [5] and in assay [8].

Regarding `CC(C)(C)C(=O)c1ccccc1`, the molecule was classed as inactive in [9], in assay [2], in assay [7], in assay [3], in assay [5] and in assay [6].

With `Nc1ccc(S(N)(=O)=O)cc1`, the outcome in assay [9], in [2], in assay [7], in assay [3], in assay [4] and in [5] was inactive. In assay [6], the outcome was inactive.

Consider `CCCCC(CC)COC(=O)/C=C\C(=O)OCC(CC)CCCC` (stereo not drawn), for which the result in assay [9], in [2], in assay [7], in assay [4], in assay [5] and in assay [6] was inactive.

Consider `CCC(=O)OCc1ccccc1`, for which the call in assay [9], in assay [2], in assay [7], in assay [3], in assay [4] and in [5] was inactive. The molecule was called inactive in [8] and in [6].

Turning to `O=S(=O)(O)c1cccc2c(S(=O)(=O)O)cccc12`, the call in [1], in [3], in [4] and in assay [6] was inactive.

`CC(C)=CCCC(C)=CCCC(C)=CCO`: the outcome in assay [9], in assay [2], in assay [7], in assay [4], in assay [5] and in [8] was inactive.

`CCCCO`: the molecule was called inactive in assay [9], in assay [2], in assay [3], in [4], in assay [5] and in assay [8].

Turning to `CC1(C)[C@H]2CC[C@]1(C)[C@H](O)C2`, the molecule was called inactive in [9], in [2], in assay [7], in assay [3], in assay [4] and in [5]. Moreover, the result in assay [8] was inactive.

As for `C=C(C)C(=O)O[C@H]1C[C@@H]2CC[C@@]1(C)C2(C)C`, the outcome in [9], in assay [2], in [7], in assay [3], in assay [5] and in assay [6] was inactive.

For `CC(C)[C@H]1CC[C@@H](C)CC1=O`, the molecule was called inactive in [9], in assay [2], in assay [7], in [5] and in assay [8].

As for `O=C(O)c1cn(C2CC2)c2cc(N3CCNCC3)c(F)cc2c1=O`, the result in assay [1], in assay [4] and in assay [8] was inactive.

Regarding `COCCOCCOCCOCCOCCO`, the outcome in assay [9], in assay [2], in assay [7], in [3], in [5] and in assay [6] was inactive.

`CC1CC(OC(=O)c2ccccc2O)CC(C)(C)C1` (stereo not drawn): the result in assay [9], in [2], in assay [7], in [3], in assay [4] and in assay [5] was inactive. Besides, in [6], the outcome was inactive. Moreover, the half-maximal activity concentration (AC50) in assay [7] was 22.5 µM (active).

Turning to `NCCCCCCN`, the molecule was classed as inactive in assay [9], in [2], in assay [7], in [3], in [4] and in assay [5].

For `CCCC/C=C\CCCCCCCCCC=O`, the molecule was classed as inactive in assay [9], in [2], in [7], in [3], in assay [4] and in assay [5].

Regarding `CCCC(=O)c1cc(O)c(O)cc1O`, the call in [9], in assay [2], in assay [7], in assay [3], in [4] and in [5] was inactive. Besides, the call in assay [8] and in assay [6] was inactive.

For the molecule `CCO[Si](CCCS)(OCC)OCC`, the molecule was called inactive in assay [1], in [7] and in assay [5].

On to `CC(=O)Nc1ccc(CC(=O)O)cc1`, for which the call in assay [9], in assay [2], in [7], in assay [3], in [4] and in [5] was inactive. The result in [8] and in [6] was inactive.

Regarding `NC(=O)Nc1ccc(Cl)cc1`, the result in assay [1], in [3] and in [6] was inactive.

Take `CCCCCCCCCC=O`: the call in assay [9], in assay [2], in [7], in [3], in [8] and in assay [6] was inactive.

For `O=C(O)COCCN1CCN(C(c2ccccc2)c2ccc(Cl)cc2)CC1` (stereo not drawn), the outcome in [9], in assay [2], in assay [7], in assay [3], in [4] and in assay [5] was inactive. Also, the call in assay [8] and in assay [6] was inactive.

`CC(C=O)Cc1ccc(C(C)C)cc1` (stereo not drawn): the molecule was classed as inactive in assay [1], in assay [4], in [5] and in [8].

As to `O=C1C(c2[nH]c3ccc(S(=O)(=O)O)cc3c2O)=Nc2ccc(S(=O)(=O)O)cc21`, the molecule was classed as inactive in assay [9], in assay [2], in assay [7], in assay [3], in [4] and in assay [5].

In the case of `O=Nc1ccc(Nc2ccccc2)cc1`, the call in assay [9], in assay [7] and in assay [8] was inactive. Further, the AC50 is 46 µM (active) and 46.3 µM (active) in [2]; 67 µM (active) in assay [7]; 77.1 µM (active) and 61.3 µM (active) in assay [3]; 85.3 µM (active) and 75.2 µM (active) in assay [4]; 77.5 µM (active) and 46.3 µM (active) in assay [5].

For `NC(N)=NC(=O)c1nc(Cl)c(N)nc1N`, the molecule was classed as inactive in [9], in assay [2], in [7], in assay [3], in assay [4] and in [5]. Also, the call in assay [8] and in assay [6] was inactive.
